PubChem BioAssay (NCI)
About 83,000 compounds went through this panel and 20% of them were active in at least one assay; those are over-represented in the sample as a whole.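 Negative percent growth values reflect cell death: -40 means 40% of the cells present at the start died, and -100 means all died.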 A number with no mark means an inactive call. Calls of active or inactive are those of the source. How the source made its calls: active means growth percent below 10; inactive means the rest.

System: HL-60(TB) leukemia
Experiment: NCI-60 one-dose screen, 48 h (100 = growth as untreated, 0 = no growth, -100 = all killed)
Conditions: 10 µM unless noted

Row | Structure (SMILES) | growth
1 | COc1cc(/C=C/C(=O)c2cc(-c3ccc(F)cc3)ccc2O)cc(OC)c1OC | 39.5%
2 | CNCc1ccccc1CN(CC(=O)Nc1ccc2c(c1)CC1(C2)C(=O)Nc2ncccc21)C(=O)C(C)(C)C (stereo not given) | 100%
3 | O=c1oc2ccccc2cc1-c1csc(N=Nc2c(O)[nH]c3ccc(Br)cc23)n1 | 106%
4 | CCN(CCO)CC(=O)c1cc(Cl)cc(Cl)c1Cl | 106%
5 | COc1ccc(C(=O)/C=C/c2ccc(C)cc2)cc1S(N)(=O)=O | 56.2%
6 | O=[N+]([O-])c1ccccc1Sc1ccccc1[N+](=O)[O-] | 111%
7 | COC(=O)c1ccc2nc(-c3cc4ccccc4n3C)n(CCCCOc3cc4c(cc3OC)C(=O)N3CCC[C@H]3C=N4)c2c1 | -36.2% (active)
8 | COc1cc2c(cc1OC)C(=O)/C(=C/c1cc(-c3ccc4c(c3)OCO4)n[nH]1)C2 | -43.8% (active)
9 | C/C(=N/O)c1ccc(NC(=O)Cn2nc(-c3ccc(Cl)cc3)nc2N)cc1 | 94.7%
10 | CC1(C)CC[C@]23CC[C@]4(C)[C@H](CC[C@@H]5[C@@]6(C)C/C(=C/c7cccnc7)C(=O)C(C)(C)[C@@H]6CC[C@]54C)[C@H]2[C@H]1OC3=O | -0.84% [100 µM] (active)
11 | N#CSCC1CC(O)(c2ccccc2)C(c2ccccc2)C(c2ccc(Cl)cc2)O1 (stereo not given) | -1.83% (active)
12 | CCCNNC(=O)c1ccc(CNC(=O)/C=C/c2ccccc2)cc1 | 33.4% [2.5 µM]
13 | COc1ccc(-c2cc(C(=O)N3N=C(c4ccc(N)cc4)CC3c3ccccc3)c3ccccc3n2)cc1 (stereo not given) | -28% (active)
14 | COc1ccc(CNc2nc3ccccc3c3c(=O)c4ccccc4sc23)cc1OC | 98.9%
15 | Cc1nn(-c2ccc([N+](=O)[O-])cc2)c2ncnc(NCCc3ccccc3)c12 | 65.9%
16 | O=C(O)c1ccccc1Oc1cc(-c2ccco2)nc(OCCN2CCOCC2)n1 | 105%
17 | Cn1c(=O)c2[nH]c(SC/C(=N/O)c3ccc(Br)cc3)nc2n(C)c1=O | 99.5%
18 | OC(COc1cccc2ccccc12)CN1CCN(c2ccccc2)CC1 (stereo not given) | 90.9%
19 | CC1(C)CC[C@]23CC[C@]4(C)[C@H](CC[C@@H]5[C@@]6(C)C/C(=C/c7ccncc7)C(=O)C(C)(C)[C@@H]6CC[C@]54C)[C@H]2[C@H]1OC3=O | 43% [100 µM]
20 | CCn1c(=O)c2c(=O)c3c4c(oc3oc2c2ccccc21)C(=O)c1ccccc1C4=O | -18.8% (active)

Row | Structure (SMILES) | growth
21 | N#CC1C(=O)NC(c2ccccc2[N+](=O)[O-])c2sc3c(F)cccc3c21 (stereo not given) | 82.3%
22 | CCc1ccc(-c2ccc(COc3ccc(CC4SC(=O)NC4=O)cc3)cc2)cc1 (stereo not given) | 88.1%
23 | COc1ccc(C(=O)/C=C/c2ccc(/C=C/c3cc(OC)c(OC)c(OC)c3)cc2)cc1 | 21.5%
24 | COc1ccc(/C=C\c2cc(OC)c(OC)c(OC)c2)cc1OC(=O)c1cccc(Cn2cc(CCOC(=O)[C@H](N)Cc3cn(C)c4ccccc34)nn2)c1 | -42.7% (active)
25 | O=C1Nc2ccc(Cl)cc2[C@@](C#CC2CC2)(C(F)(F)F)O1 | 96.5%
26 | Cc1ccc(-c2ccc(Nc3ccccc3)nn2)cc1S(N)(=O)=O | 86.7%
27 | CCN(CC)CCOc1cccc2c1C(=O)c1ccccc1C2=O | 93.3%
28 | C[C@@H]1O[C@@H](O[C@@H]2C[C@H](c3ccc4c(c3O)C(=O)C3=C(C4=O)[C@@]4(O)C(=O)C[C@](C)(O)C[C@@]4(O)C=C3)O[C@H](C)[C@H]2O)C[C@H](O)[C@@H]1O | 99.5%
29 | Cc1cc(=O)oc2cc(Oc3nc(Br)cn4c(Br)cnc34)ccc12 | 30.8%
30 | CCOC(=O)c1c(C)nc2ccccc2c1/C=C/c1ccc(OC)cc1 | 83.3%
31 | CC(=O)Oc1c(Cl)cccc1-c1ccccc1 | 99.6%
32 | CC1=C(SCCC(=O)OC(C[Se]C2=C(C)C(=O)c3ccccc3C2=O)C(=O)NC(C)(C)C)C(=O)c2ccccc2C1=O (stereo not given) | 8.81% (active)
33 | NCCCNc1nc2ccccc2c2c(=O)c3cc(C(F)(F)F)ccc3sc12 | -23% (active)
34 | CN(C)c1ccc(/C=C/C(=O)c2ccccc2)cc1 | 66.7%
35 | CC(=O)OCCCCCCn1c2ccccc2c2c3c(c4c5ccccc5n(C)c4c21)C(=O)N(O)C3=O | 41.2%
36 | CNC(=O)c1cc(Oc2cccc3nc(NC(=O)Nc4cc(C(F)(F)F)ccc4Cl)ccc23)ccn1 | 103%
37 | CCC(=O)c1c(C)[nH]c(C)c1C | 92.8%
38 | CCCC(c1nnnn1C1CCCCC1)N1CCN(C(=O)c2ccco2)CC1 (stereo not given) | 12.6%
39 | CNCc1cccc2c1OCCOCCOCCNS(=O)(=O)c1ccc(cc1)-c1cnc(N)c(n1)C(=O)N2 | -10.8% (active)
40 | O=C(c1ccc(Cl)cc1)N1CCCCC1 | 98.7%
